High-throughput results (PubChem BioAssay)
Most compounds without a hit are left out; they make up all but 2.8% or so of the library.
esBAF inh: Bmi1 luciferase reporter increase in mESCs, primary screen, esBAF inhibitor project, mouse ES cells, Bmi1 luciferase knock-in, single point. 24 h; 100% = twice the neutral-well signal. 2% of 350,000 active. reporter increase, % at 12.5 µM; in the data active = activation above about 40%; inconclusive = no clear call, values can overlap the other calls;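 also: a rise in the Bmi1 reporter signal indicates esBAF inhibition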
GAA850 FXN act: FXN promoter activators, primary screen, cell-based, luciferase luminescence, HEK293 lucGAA850 | 0.56% of 360,000 active | HEK293 lucGAA850 FXN promoter luciferase reporter, 24 h; percent of 10 µM SAHA response | activation, % at 6 µM | AID 540364, 2011;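 active = activation above the average of all compounds screened plus 3 SD, cutoff fixed separately per campaign, cut at about 7.5% in these data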
MITF act: activators of MITF-driven TRPM1 promoter reporter, primary screen, cell-based, SK-MEL-5, luciferase, single point; SK-MEL-5 TRPM1-promoter luciferase, 24 h; % of positive control, neutral wells = 0; activation, % at 12.5 µM; 0.75% of 300,000 active; AID 588334, 2011;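 active = mean activation of at least 80% with every replicate also reaching 80%; inconclusive = mean reaches 80% but some replicate falls short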
Wnt bcat act: Wnt/beta-catenin pathway activators, primary screen, cell-based, plate reader, single point; Wnt/beta-catenin reporter cell assay, activator; activation, % at 9.35 µM; 1.2% of 300,000 active; AID 743398, 2014; in the data active = activation above about 30%, passing the limit was not always enough; inconclusive = no clear call, values can overlap the other calls
Ring1 derepress: Ring1 mRNA increase in mouse ESCs, confirmation, esBAF inhibitor project, cell-based, mouse ESC, RT-qPCR, cherry-pick | mouse ESC E14, Ring1 mRNA RT-qPCR fold change | AID 743176, 2013 | fold change at 33 µM | 550 tested, under 10 active | shares compounds with esBAF inh;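 active = Ring1 gene expression raised more than 2-fold over untreated cells in both replicates at either tested dose; inconclusive = only one replicate above 2-fold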;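 also: Ring1 transcript normalised to actin housekeeping signal by TaqMan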
esBAF Fgf4 qPCR: Fgf4 mRNA decrease in mouse ESCs, confirmation, esBAF inhibitor project, cell-based, mouse ESC, RT-qPCR, cherry-pick; Fgf4 expression fold change at 33 µM; AID 743177, 2013; shares compounds with esBAF inh; 4% of 550 active; mouse ESC E14, Fgf4 mRNA qPCR fold change; stronger effect = lower value;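 active = Fgf4 expression under 0.8 fold of control in both repeat measurements at one or both tested doses; inconclusive = under 0.8 fold in just a single repeat measurement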;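 also: Fgf4 transcript normalised to actin in duplex TaqMan qPCR; cells exposed to compound for 24 h before lysis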
esBAF Bmi1 qPCR: esBAF inhibition via Bmi1 de-repression, confirmation, cell-based, RT-qPCR, mouse ESC, single point, cherry-pick; shares compounds with esBAF inh; mouse ESE14 ES cells, Bmi1 mRNA qPCR fold; stronger effect = higher value; fold change at 33 µM; 550 tested, under 10 active; AID 743180, 2013;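 active = Bmi1 expression fold change above 6 at either tested concentration, seen in replicate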
A549 tox SP: A549 cell cytotoxicity, cytotoxicity control, plate reader, single point, cherry-pick. shares compounds with esBAF inh. cell viability change % (negative = cytotoxic), % at 25 µM, hits read low. 550 tested, under 10 active. AID 743188, 2013; call rule not given here
HepG2 cytotox SP: HepG2 cell cytotoxicity, cytotoxicity control, plate reader, single point, cherry-pick; shares compounds with esBAF inh; stronger effect = lower value; activity change, negative = inhibition, % at 25 µM; 4% of 550 active; in the data active = activity change below about -50%
HEK293 tox SP: HEK293 cell cytotoxicity, cytotoxicity control, plate reader, single point, cherry-pick; shares compounds with esBAF inh; activity change, negative = inhibition, % at 25 µM, hits read low; 3% of 550 active; AID 743190, 2013; in the data active = activity change below about -38%, passing the limit was not always enough
A number is an active result; – = inactive; ? = inconclusive; · = not tested or not shown.

SMILES | esBAF inh | GAA850 FXN act | MITF act | Wnt bcat act | Ring1 derepress | esBAF Fgf4 qPCR | esBAF Bmi1 qPCR | A549 tox SP | HepG2 cytotox SP | HEK293 tox SP
N#Cc1cccc(-c2ccc([C@@H]3[C@H]4CN(C(=O)Cc5cccnc5)CCCCN4[C@H]3CO)cc2)c1 | – | · | · | · | · | · | · | · | · | ·
COC(=O)[C@@H]1[C@@H](CO)[C@@H]2Cn3c(ccc(-c4ccccc4)c3=O)[C@H]1N2CCc1ccccc1 | – | · | · | · | · | · | · | · | · | ·
c1ccc(CCc2ccc3n2Cc2cnnn2-c2ccccc2-3)cc1 | – | – | – | – | · | · | · | · | · | ·
c1ccc(Nc2ccc3ccccc3c2)cc1 | 74 | – | 95 | – | – | ? | – | – | – | –
COc1ccc(-c2ccc3n2Cc2cnnn2-c2ccccc2-3)cc1 | 82 | – | – | – | – | – | – | – | – | –
